According to PubChem BioAssay (NCI):
Compounds without any hit were thinned out: in the full panel of roughly 79,000, 15% have a hit. Activity calls are given as the source filed them. No stated cut-off is given here; in the data, active means growth inhibition above about 70%; inactive means the rest.

How the values were obtained:
[1] = NCI Yeast Anticancer Drug Screen. Data for the rad52 strain (AID 147);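 further: 0% = growth of vehicle-treated control cultures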; settings: S. cerevisiae rad52 mutant growth inhibition, active compounds read high
Method in brief: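 Growth of repair-deficient yeast cells was compared between compound-treated and vehicle-treated cultures to give percent inhibition.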

[2] = NCI Yeast Anticancer Drug Screen. Data for the wt1 strain (AID 149);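 further: 0% = growth of vehicle-treated wt1 cultures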; settings: S. cerevisiae wt1 strain (SPY 50644) growth inhibition, active compounds read high
Method in brief: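 Growth inhibition read against vehicle controls after compound exposure of the wt1 yeast strain.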

[3] = NCI Yeast Anticancer Drug Screen. Data for the rad50EPP+ strain (AID 151);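 further: 0% = growth of vehicle-treated control cultures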; settings: S. cerevisiae rad50 mutant strain, active compounds read high
Method in brief: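 Measured: growth inhibition of rad50EPP+ yeast. Reference: vehicle-treated controls. Screen uses strains with defined genetic alterations in DNA damage repair or cell cycle control.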

[4] = NCI Yeast Anticancer Drug Screen. Data for the mgt1 strain (AID 153); settings: S. cerevisiae mgt1 mutant growth inhibition, active compounds read high
Method in brief: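 Compounds were applied to mgt1 mutant yeast, and growth was then compared against vehicle-treated control cultures to give percent inhibition.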

[5] = NCI Yeast Anticancer Drug Screen. Data for the mec2-1 strain (AID 157); settings: S. cerevisiae mec2-1 strain, active compounds read high
Method in brief: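 Compounds were applied to mec2-1 yeast cells. Their growth was then compared with that of vehicle-treated cultures to give growth inhibition.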

[6] = NCI Yeast Anticancer Drug Screen. Data for the rad14 strain (AID 159);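 further: 0% = growth of vehicle-treated control cultures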; settings: S. cerevisiae rad14 strain growth inhibition, active compounds read high
Method in brief: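 Growth inhibition vs vehicle controls; genetically altered yeast strain (DNA damage repair defect) treated with test compounds.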

[7] = NCI Yeast Anticancer Drug Screen. Data for the sgs1 mgt1 strain (AID 161);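 further: 0% = growth of cultures given vehicle only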; settings: S. cerevisiae sgs1 mgt1 strain, active compounds read high
Method in brief: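 Growth of a repair-deficient yeast mutant was monitored after compound treatment and expressed as inhibition relative to vehicle-treated cultures.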

[8] = NCI Yeast Anticancer Drug Screen. Data for the CLN2oe strain (AID 163);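 further: 0% = growth of vehicle-only control cultures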; settings: S. cerevisiae CLN2oe strain, active compounds read high
Method in brief: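 Cells of an engineered yeast line with disturbed cell-cycle regulation are treated with compound. Inhibition of growth is then calculated relative to the vehicle-treated reference.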

[9] = NCI Yeast Anticancer Drug Screen. Data for the cln2 rad14 strain (AID 165);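 further: 0% = growth equal to vehicle treated cultures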; settings: S. cerevisiae cln2 rad14 strain, active compounds read high
Method in brief: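 Strain: cln2 rad14 yeast, altered in cell cycle control and DNA damage repair. Read-out: growth inhibition vs vehicle.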

[10] = NCI Yeast Anticancer Drug Screen. Data for the bub3 strain (AID 167); settings: S. cerevisiae bub3 mutant strain, active compounds read high
Method in brief: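 Readout: yeast growth inhibition, expressed relative to vehicle-only wells. The test organism is a mutant strain from a panel with lesions in DNA repair or checkpoint genes.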

[11] = NCI Yeast Anticancer Drug Screen. Data for the wt2 strain (AID 169);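 further: 0% = growth of vehicle-treated yeast cultures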; settings: S. cerevisiae wt2 strain growth inhibition, active compounds read high
Method in brief: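 Growth of compound-treated yeast is measured and expressed as inhibition relative to vehicle-only controls.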

[12] = NCI Yeast Anticancer Drug Screen. Data for the mlh1 strain (AID 171);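 further: 0% = growth of vehicle-treated control cultures of the same strain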; settings: S. cerevisiae mlh1 strain growth inhibition, active compounds read high
Method in brief: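 Test agents were incubated with yeast bearing a defined DNA damage repair or cell cycle control alteration; values are growth inhibition normalised to vehicle-treated cultures.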

[13] = NCI Yeast Anticancer Drug Screen. Data for the sgs1 strain (AID 173);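 further: 0% = growth of vehicle-only control cultures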; settings: S. cerevisiae sgs1 mutant, active compounds read high
Method in brief: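 Strain with an altered DNA repair or cell cycle pathway exposed to compound. Growth then measured. Value = inhibition versus vehicle control.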

[14] = NCI Yeast Anticancer Drug Screen. Data for the mlh1 rad18 strain (AID 175); settings: S. cerevisiae mlh1 rad18 strain growth inhibition, active compounds read high
Method in brief: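 A repair-deficient yeast strain is exposed to test compound, and growth is scored relative to vehicle-treated controls.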

[15] = NCI Yeast Anticancer Drug Screen. Data for the rad18 strain (AID 177); settings: S. cerevisiae rad18 mutant growth inhibition, active compounds read high
Method in brief: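 DNA-repair-defective yeast; compound treatment; growth inhibition scored against vehicle.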

[16] = NCI Yeast Anticancer Drug Screen. Data for the rad50 strain (AID 155);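 further: 0% = growth of vehicle-only cultures of the same strain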; settings: S. cerevisiae rad50 strain growth inhibition, active compounds read high
Method in brief: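 Readout: growth inhibition relative to vehicle-treated cultures. Compound exposure was carried out in a genetically defined yeast strain deficient in DNA damage repair.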

[17] = at 5.0 µM (retest, dose inferred, filed as 0.5)
[18] = at 50.0 µM (retest, dose inferred, filed as 5.0)

Measured: growth inhibition

COC1C=COC2(C)Oc3c(C)c(O)c4c(c3C2=O)/C(=N/C2CCC(O)OC2C)C=C(NC(=O)/C(C)=C\C(=O)C2CC2C(O)C(C)C(O)C(C)C(OC(C)=O)C1C)C4=O (stereo not drawn)
active: [1]; at 100.0 µM 92% | [4]; at 100.0 µM 80% | [5]; at 100.0 µM 92% | [6]; at 100.0 µM 87% | [9]; at 50.0 µM 81.4% | [10]; at 100.0 µM 91% | [11]; at 100.0 µM 94% | [12]; at 100.0 µM 73% | [13]; at 100.0 µM 89%
inactive: [1]; at 1.2 µM 0% | [1]; at 3.7 µM -2% | [1]; at 11.0 µM -4% | [1]; at 33.0 µM 17% | [2]; at 1.2 µM 0% | [2]; at 3.7 µM 0% | [2]; at 11.0 µM 1% | [2]; at 33.0 µM -1% | [2]; at 100.0 µM 11% | [3]; at 1.2 µM -2% | [3]; at 3.7 µM -10% | [3]; at 11.0 µM -14% | [3]; at 33.0 µM -7% | [3]; at 100.0 µM -6% | [4]; at 1.2 µM 0% | [4]; at 3.7 µM -4% | [4]; at 11.0 µM -1% | [4]; at 33.0 µM 29% | [5]; at 1.2 µM 0% | [5]; at 3.7 µM 0% | [5]; [17] 2% | [5]; at 11.0 µM -6% | [5]; at 33.0 µM 1% | [5]; [18] 27% | [5]; at 50.0 µM 30.6% | [6]; at 1.2 µM -4% | [6]; at 3.7 µM -4% | [6]; at 11.0 µM -3% | [6]; at 33.0 µM 16% | [7]; [17] -6% | [7]; [18] 56% | [7]; at 50.0 µM 33.5% | [8]; at 1.2 µM -11% | [8]; at 3.7 µM -11% | [8]; at 11.0 µM -8% | [8]; at 33.0 µM 3% | [8]; at 100.0 µM 53% | [9]; [17] 15% | [9]; [18] 57% | [10]; at 1.2 µM -6% | [10]; at 3.7 µM -6% | [10]; [17] -19% | [10]; at 11.0 µM -2% | [10]; at 33.0 µM -5% | [10]; [18] 7% | [10]; at 50.0 µM 23.4% | [11]; at 1.2 µM -1% | [11]; at 3.7 µM 1% | [11]; at 11.0 µM 0% | [11]; at 33.0 µM 28% | [12]; at 1.2 µM 3% | [12]; at 3.7 µM 1% | [12]; at 11.0 µM -1% | [12]; at 33.0 µM 28% | [13]; at 1.2 µM 0% | [13]; at 3.7 µM -76% | [13]; at 11.0 µM 3% | [13]; at 33.0 µM 37% | [14]; [17] -7% | [14]; [18] 48% | [14]; at 50.0 µM 17.9% | [15]; at 1.2 µM 0% | [15]; at 3.7 µM 0% | [15]; at 11.0 µM -4% | [15]; at 33.0 µM 10% | [15]; at 100.0 µM 48%

Fc1ccc(NC(=S)SCc2ccc3c(c2)OCO3)cc1F
active: [1]; at 11.0 µM 71% | [1]; at 33.0 µM 98% | [1]; at 100.0 µM 97% | [2]; at 33.0 µM 98% | [2]; at 100.0 µM 97% | [3]; at 11.0 µM 96% | [3]; at 33.0 µM 99% | [3]; at 100.0 µM 99% | [16]; at 33.0 µM 99% | [16]; [18] 97% | [16]; at 50.0 µM 92.2% | [16]; at 100.0 µM 98% | [5]; at 33.0 µM 99% | [5]; [18] 99% | [5]; at 50.0 µM 91.7% | [5]; at 100.0 µM 98% | [6]; at 33.0 µM 99% | [6]; at 100.0 µM 94% | [7]; [18] 99% | [7]; at 50.0 µM 92.5% | [8]; at 33.0 µM 99% | [8]; at 100.0 µM 98% | [9]; [18] 99% | [9]; at 50.0 µM 91.8% | [10]; at 33.0 µM 98% | [10]; [18] 99% | [10]; at 50.0 µM 91.8% | [10]; at 100.0 µM 98% | [11]; at 33.0 µM 99% | [11]; at 100.0 µM 94% | [12]; at 33.0 µM 99% | [12]; at 100.0 µM 96% | [13]; at 33.0 µM 99% | [13]; at 100.0 µM 96% | [14]; [18] 98% | [14]; at 50.0 µM 90.5% | [15]; at 11.0 µM 73% | [15]; at 33.0 µM 100% | [15]; at 100.0 µM 98%
inactive: [1]; at 1.2 µM 15% | [1]; at 3.7 µM 9% | [2]; at 1.2 µM 6% | [2]; at 3.7 µM 6% | [2]; at 11.0 µM 66% | [3]; at 1.2 µM 0% | [3]; at 3.7 µM 27% | [16]; at 1.2 µM -9% | [16]; at 3.7 µM 22% | [16]; [17] 23% | [16]; at 11.0 µM 57% | [5]; at 1.2 µM -10% | [5]; at 3.7 µM 2% | [5]; [17] -7% | [5]; at 11.0 µM 49% | [6]; at 1.2 µM -9% | [6]; at 3.7 µM 20% | [6]; at 11.0 µM 65% | [7]; [17] 31% | [8]; at 1.2 µM 8% | [8]; at 3.7 µM 28% | [8]; at 11.0 µM 40% | [9]; [17] 21% | [10]; at 1.2 µM -19% | [10]; at 3.7 µM -11% | [10]; [17] 35% | [10]; at 11.0 µM 42% | [11]; at 1.2 µM -2% | [11]; at 3.7 µM 19% | [11]; at 11.0 µM 58% | [12]; at 1.2 µM -29% | [12]; at 3.7 µM -28% | [12]; at 11.0 µM 53% | [13]; at 1.2 µM -17% | [13]; at 3.7 µM -13% | [13]; at 11.0 µM 59% | [14]; [17] 6% | [15]; at 1.2 µM 20% | [15]; at 3.7 µM 34%
